Compound activity as filed in PubChem BioAssay.
Rows were chosen to be rich in hits. Some 11% of all compounds tested hit in one or more screens of this group.
PNC inhibitor: High Content Assay for Compounds that inhibit the Assembly of the Perinucleolar Compartment. PC3M PTB-GFP, PNC prevalence imaging, 16 h; hits give low values. activity change (PNC), negative = inhibition, % at 10 µM. 140,000 compounds, 3.1% hits. AID 2417, 2010;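 active = readout at or below -70, meaning at least 70% loss of cells showing the perinucleolar compartment, a nuclear body marking cancer cells; inconclusive = readout between -30 and a set limit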
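Read-out is percentage of cells bearing a perinucleolar compartment, from automated 20x imaging of fixed, Hoechst-stained PC3M PTB-GFP cells. Cells were seeded 4 h, then exposed 16 h to compound (23 nl of library stock) in duplicate plates.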
HPGD inh: qHTS Assay for Inhibitors of HPGD (15-Hydroxyprostaglandin Dehydrogenase); 15-hydroxyprostaglandin dehydrogenase [NAD(+)] (Homo sapiens), P15428; purified HPGD, NADH fluorescence kinetic, PGE2 substrate; Potency, µM, hits mostly inhibitors; 150,000 compounds, 4.3% hits; AID 894, 2007
Target sequence (P15428 whole entry, looked up): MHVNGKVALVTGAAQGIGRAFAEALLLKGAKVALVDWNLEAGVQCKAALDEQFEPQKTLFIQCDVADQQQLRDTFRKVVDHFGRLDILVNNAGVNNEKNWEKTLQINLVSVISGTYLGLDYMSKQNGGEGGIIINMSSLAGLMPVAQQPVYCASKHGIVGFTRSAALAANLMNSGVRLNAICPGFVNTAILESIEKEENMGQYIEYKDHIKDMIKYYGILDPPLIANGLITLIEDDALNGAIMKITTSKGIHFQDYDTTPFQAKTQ
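20 nM HPGD preincubated 15 min at room temperature with compound in 50 mM Tris-HCl pH 8, 0.01% Tween 20. Started with 1 mM NAD+ and 30 uM prostaglandin E2; NADH fluorescence (360/450 nm) read 5 times over 30-s intervals, last minus first.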
ALDH1A1 block: qHTS Assay for Inhibitors of Aldehyde Dehydrogenase 1 (ALDH1A1); Aldehyde dehydrogenase 1A1 (Homo sapiens), P00352; Purified ALDH1A1, NADH fluorescence, propionaldehyde substrate; Potency, µM (doses to about 75.3 µM), hits mostly inhibitors; 220,000 compounds, 7.3% hits
Of the large screens only hits and unclear results are named; the others gave an inactive call. Unless noted, calls follow the shape of the dose curve; as a rule, active = well fitted inhibition curve with a large enough effect (not every such curve was filed as active); inconclusive = small, poorly fitted or top-dose-only effect, or another doubt; inactive = no such curve, though single readings can be large or run the other way.

O=C(NCc1ccc2c(c1)OCO2)c1cccc(Cl)c1	HPGD inh 3.5µM
Cc1ccc2c(CN3CCN(C(=O)c4ccco4)CC3)cc(=O)oc2c1C	ALDH1A1 block 25.1µM (no result: PNC inhibitor, HPGD inh)
CCOC(=O)Cc1cc(OC)c(OC)cc1Cc1cc(OC)c(OC)cc1CC(=O)OCC	none
COc1cc(OC)cc(-c2nc3ccccc3c(=O)n2OC(=O)c2ccc(C)c(C)c2)c1	none
Cc1ccc(C2CC(=O)NC(SCc3ccccc3)=C2C#N)o1 (stereo not given)	HPGD inh 22µM
CCCCN(CCCNC(=O)c1c(C)cc(=O)oc1C)c1ccccc1	PNC inhibitor -97.8, ALDH1A1 block 22.4µM
Cc1cc(C)n2[nH]c(=O)c(N=Nc3ccccc3)c2n1	none
CC(C)CNC(=O)CC(=O)N/N=C/c1ccc(Br)cc1	HPGD inh 16µM, ALDH1A1 block 0.89µM
O=C(NC1CCCc2ccccc21)C1CCN(S(=O)(=O)c2cccc3nonc23)CC1 (stereo not given)	ALDH1A1 block 32µM
COc1ccc(-n2c(=O)c(-c3cccs3)nc3cnc(OC)nc32)cc1	none (no result: PNC inhibitor, HPGD inh)
O=C(Nc1ccc(Cl)cn1)c1ccc(-c2cc(Cl)ccc2Cl)o1	ALDH1A1 block 18µM (no result: HPGD inh)
COc1ccc(C(=O)Cc2ccc3c(c2)OCO3)c(O)c1	HPGD inh inconclusive
Oc1[nH]c2ccccc2c1C=Nc1ccc2c(c1)OCO2	ALDH1A1 block inconclusive
CN(CC(=O)Nc1ccc(OC(F)(F)F)cc1)C1CCCCC1	none (no result: PNC inhibitor, HPGD inh)
O=C(CSc1nnc(CNC(=O)c2ccccc2F)o1)NCCc1ccccc1	none
CCOc1ccc(CNC(=S)N/N=C/c2cccnc2)cc1	PNC inhibitor inconclusive
CC(=O)c1cc2c(cc1NC(=O)CCCC(=O)O)OCO2	none
C=C(C)CC1(NC(C)c2ccccc2)CCCCC1 (stereo not given)	PNC inhibitor -108.7
C=C(C)C1CC=C(C)/C(=N/NC(=O)c2cccs2)C1 (stereo not given)	PNC inhibitor inconclusive, HPGD inh inconclusive
N#Cc1c(NC(=O)C2CC(c3ccccc3O)=NO2)sc2c1CCC2 (stereo not given)	HPGD inh 25µM, ALDH1A1 block 11µM
CCc1ccc(NC(=S)N(CCN(C)C)C(C)c2ccncc2)cc1 (stereo not given)	none (no result: PNC inhibitor, HPGD inh)
Cn1c(SCC(=O)c2ccc3c(c2)OCO3)nnc1C1COc2ccccc2O1 (stereo not given)	ALDH1A1 block inconclusive
O=C(NNC(=O)c1ccc(-c2ccccc2)cc1)c1ccccc1	PNC inhibitor inconclusive (no result: HPGD inh)
NC(=O)c1ccccc1NC(=S)NC(=O)CCc1ccccc1	PNC inhibitor -108, HPGD inh 28µM, ALDH1A1 block 13µM
Cc1ccc(SCCNC(=O)C(C)C)cc1	none
CSc1ccc(NC(=O)Nc2ccc(C(=O)NCC(=O)O)cc2)cc1	none (no result: PNC inhibitor, HPGD inh)
O=C(NCC1CCCO1)C(=O)NCC(c1ccco1)N1CCN(c2ccccc2F)CC1 (stereo not given)	none
CC(O)C(C(=O)OCc1ccc([N+](=O)[O-])cc1)N1C(=O)c2ccccc2C1=O (stereo not given)	PNC inhibitor inconclusive
Cc1ccc(Nc2nc(N)nc(CN3CCN(C(=O)c4ccco4)CC3)n2)cc1Cl	ALDH1A1 block 7.94µM
CC(Cl)C(=O)NNc1cccc(Cl)n1 (stereo not given)	ALDH1A1 block 20µM
Cc1cccc(N(Cc2ccccc2)C(=O)CCl)c1	ALDH1A1 block 0.28µM (no result: PNC inhibitor, HPGD inh)
O=C(NCc1ccccc1)c1csc2c1CCCCC2	HPGD inh 8.9µM, ALDH1A1 block 18µM
COc1ccc(/C(C)=N/OCC(=O)N2CC3(C)CC2CC(C)(C)C3)cc1 (stereo not given)	ALDH1A1 block inconclusive
CC/C(=N/Nc1cccc(Cl)c1)c1cnnc(SC)n1	none
CS(=O)(=O)N1CCC2(CC1)CN(C(=O)Nc1cccc(F)c1)C2	none (no result: PNC inhibitor)
Cc1ccc(CN(Cc2ccccc2)C(=S)Nc2ccccc2C)o1	none (no result: PNC inhibitor, HPGD inh)
O=C1C2CC=CCC2C(=O)N1c1n[nH]c(-c2ccccc2)n1 (stereo not given)	PNC inhibitor inconclusive
S=C(NCC1CCCO1)NC1CC1 (stereo not given)	none (no result: PNC inhibitor, HPGD inh)
CC(C)CN1CCCC2(CCN(C(=O)c3cc(C(F)(F)F)cc(C(F)(F)F)c3)CC2)C1	none (no result: PNC inhibitor)
COc1cccc(NC(=O)N[C@@H](Cc2ccccc2)C(=O)O)c1	none
CN(C)S(=O)(=O)c1cccc(NC(=O)COC(=O)/C=C/c2ccco2)c1	none
Oc1ccc2c(c1-c1c(O)c(Br)cc3c1CCCC3)CCCC2	none (no result: PNC inhibitor)
O=C(/C=C/c1ccccc1Cl)NCCc1ccccc1	HPGD inh 15.8µM
COc1ccc(C)cc1C(=O)CCC(=O)NC1CCCCC1	none (no result: PNC inhibitor, HPGD inh)
C[N+](C)(C)CCOc1ccc([N+](=O)[O-])cc1	none (no result: PNC inhibitor, HPGD inh)
COc1ccccc1-n1c(SCC(=O)O)nnc1-c1ccc(S(=O)(=O)N2CCCCC2)cc1	PNC inhibitor inconclusive, HPGD inh inconclusive, ALDH1A1 block 13µM
CC1SC(c2ccc(F)cc2)NC1=O (stereo not given)	none (no result: PNC inhibitor, HPGD inh)
COc1ccc(C=NCC2OCCc3ccccc32)cc1OC (stereo not given)	PNC inhibitor inconclusive, ALDH1A1 block inconclusive
O=C(N/N=C/C1CC=CCC1)c1ccc(O)cc1O (stereo not given)	ALDH1A1 block inconclusive
N#CCSc1nc2cc(C(=O)N3CCC(C(N)=O)CC3)ccc2c2nc3ccccc3n12	PNC inhibitor inconclusive, ALDH1A1 block 28.2µM
COC1=CC(=O)C(C(=O)c2ccccc2)=CC1=O	HPGD inh 4.47µM, ALDH1A1 block inconclusive (no result: PNC inhibitor)
O=C(OCC(=O)c1cccs1)c1ccccc1	HPGD inh 14µM, ALDH1A1 block 13µM
O=C1CN(C(=O)c2ccc(Br)o2)C(c2ccccc2)c2cc(Br)ccc2N1 (stereo not given)	ALDH1A1 block 22µM
CCCCN(Cc1ccccc1)C(=O)CCN1C(=O)C2C3C=CC(C3)C2C1=O (stereo not given)	ALDH1A1 block 2.24µM (no result: PNC inhibitor, HPGD inh)
CCCN(CCC)S(=O)(=O)c1ccc(C(=O)NNc2nc(-c3ccccc3)c3cc(Br)ccc3n2)cc1	none
CCOC(=O)C1CCCN(C(=O)CC(c2ccccc2)c2ccccc2)C1 (stereo not given)	PNC inhibitor -100, HPGD inh 28µM
O=C(Nc1ccc(N2CCOCC2)c(S(=O)(=O)Nc2ccc(Cl)cc2)c1)c1cnccn1	ALDH1A1 block 2µM (no result: PNC inhibitor, HPGD inh)
O=C(/C=C/c1ccccc1)NC1CCCc2ccccc21 (stereo not given)	none (no result: PNC inhibitor, HPGD inh)
CCC(=O)Nc1ccc(N2CCCCC2)c(C(=O)Nc2ccccc2C)c1	PNC inhibitor inconclusive, ALDH1A1 block inconclusive
CC1CCN(c2c(NCC3CCC(C(=O)Nc4ccccn4)CC3)c(=O)c2=O)CC1 (stereo not given)	PNC inhibitor -118.9, HPGD inh 22.4µM
Cc1ccc(N2CN=c3s/c(=C\c4cccnc4)c(=O)n3C2)cc1	none
